A short description of assay [1]: A549 cell viability effects, profiling panel, calcein-AM fluorescence, 48 h, basal (AID 1162). The note with it: higher = more signal.
A short description of assay [2]: adipocyte viability effects, profiling panel, cell-based, 3T3-L1 adipocytes, calcein-AM fluorescence, 48 h, basal (AID 1163). The note with it: 3T3-L1 adipocytes viability, higher = more signal.
A short description of assay [3]: HepG2 cell viability effects, profiling panel, calcein-AM fluorescence, 48 h, basal (AID 1164). The note with it: higher = more signal.
The nature of assay [4]: MM1S cell viability effects, profiling panel, calcein-AM fluorescence, 48 h, basal (AID 1165).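 Further: viability of MM1S multiple myeloma cells under basal unstimulated conditions.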 The note with it: higher = more signal.
Assay [5] is described as follows: basal RPMI8226 viability, no added stimulus, profiling panel, cell-based, calcein-AM fluorescence, 48 h, PK04 Diversity Set (AID 1166).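 Further: cells grown under basal conditions without added stimulus.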 The note with it: RPMI8226 myeloma viability, higher = more signal.
Assay [6] is described as follows: basal HepG2 mitochondrial membrane potential changes, profiling panel, cell-based, JC-1 fluorescence, 24 h, 100 nL compound (AID 1167). The note with it: higher = more signal.
A short description of assay [7]: basal 3T3-L1 adipocyte mitochondrial potential changes, profiling panel, cell-based, JC-1 fluorescence, 3T3-L1 adipocytes, 24 h, 100 nL compound (AID 1168). The note with it: JC-1 mitochondrial fluorescence, higher = more signal, called active from +8 up or from −8 down.
Assay [8] is described as follows: basal RPMI8226 mitochondrial membrane potential changes, profiling panel, cell-based, JC-1 fluorescence, 24 h, 100 nL compound (AID 1169). The note with it: RPMI8226 myeloma, JC-1 mitochondrial potential fluorescence, higher = more signal.
The nature of assay [9]: basal MM1S mitochondrial membrane potential changes, profiling panel, cell-based, JC-1 fluorescence, 24 h, 100 nL compound (AID 1170). The note with it: higher = more signal.
Assay [10] can be described thus: A549 lung cancer cell viability effects, profiling panel, resazurin fluorescence, 24 h, PK04 Diversity Set (AID 1171). The note with it: higher = more signal, called active from +8 up or from −8 down. (In general: Alamar Blue is a resazurin reagent that responds to reducing activity.)

The structures appear in SMILES notation. Activity calls are given as the source filed them.
Further: test concentration not given here.

As to `[N-]=[N+]=Nc1ccccc1C[C@@]1(C(=O)NCc2ccccc2)N=C(c2ccc(OCCCO)cc2)O[C@@H]1c1ccccc1`, the z-score in [1] is -1.36; in assay [2], 0.902; in assay [3], -1.78; in [4], -2.51; in assay [5] it was -3.76; in [6], 1.45. Further, the z-score in [7] is -0.739 (inactive); in assay [8], -1.3; in assay [9], -0.738; in assay [10] it was 0.808 (inactive).

With `O=C(CS)NCCCCCCNC(=O)[C@H]1C[C@H]2C(=O)NCC(=O)N2[C@H]1c1cccc(OCCO)c1`, the z-score in [1] is -0.109; in [2], 1.18; in assay [3], -0.232; in assay [4], -0.436; in [5], -1.09; in assay [6] it was -0.407. Besides, the z-score was 0.225 (inactive) in assay [7], 0.211 in assay [8], -0.497 in [9] and -0.15 (inactive) in [10].

Consider `NCCCCCCNC(=O)[C@@H]1C[C@@H]2C(=O)NCC(=O)N2[C@@H]1c1cccc(OCCO)c1`, for which the z-score in assay [1] was 0.51; in assay [2], 0.22; in assay [3], 1.06; in assay [4], 0.604; in assay [5], -0.431; in [6], 1.14. Moreover, the z-score was 0.885 (inactive) in [7], 0.533 in [8], 0.307 in [9] and 0.678 (inactive) in assay [10].

Regarding `C=CCOC(=O)[C@H]1[C@@H]2C(=O)O[C@@H](c3ccccc3)[C@@H](c3ccccc3)N2[C@@H](c2ccc(OCCOC(=O)[C@@H]3C[C@@H]4C(=O)N[C@@H](Cc5ccccc5)C(=O)N4[C@@H]3c3ccc(O)cc3)cc2)[C@]12C(=O)Nc1ccc(I)cc12`, the z-score is -1.29 in assay [1]; -0.28 in assay [2]; 0.561 in assay [3]; -0.325 in assay [4]; -0.561 in assay [5]; -2.14 in assay [6]. In addition, the z-score in assay [7] was 0.687 (inactive); in assay [8] it was -0.398; in [9], -1.03; in assay [10], -0.454 (inactive).

Regarding `CCCCC(=C=CC[C@@H](O)c1ccc(OCCO)cc1)CCO`, the z-score in assay [1] was 1.39; in assay [2], -0.0802; in assay [3] it was 0.016; in [4], -0.64; in assay [5], 0.796; in [6], 0.0677. Moreover, the z-score in [7] is -0.214 (inactive); in [8], -0.0377; in assay [9], 1.03; in assay [10], 1.46 (inactive).

For the molecule `COC(=O)C(CC#Cc1ccc2c(c1)[C@]1(C(=O)N2)[C@H](c2ccccc2OCCO)N2[C@H](c3ccccc3)[C@H](c3ccccc3)OC(=O)[C@H]2[C@@H]1C(=O)N1CCN(c2ncccn2)CC1)C(=O)OC`, the z-score in assay [1] is -0.071; in [2], -1.46; in assay [3], 0.496; in [4] it was -3.23; in assay [5], -4.35; in assay [6], -0.735. Besides, the z-score in assay [7] is 0.181 (inactive); in assay [8] it was -1.11; in assay [9] it was -1.92; in assay [10], 0.103 (inactive).

Take `COC(=O)C(CC#Cc1ccc2c(c1)[C@]1(C(=O)N2)[C@H](C(=O)NC[C@H](O)c2ccccc2)[C@H]2C(=O)O[C@H](c3ccccc3)[C@H](c3ccccc3)N2[C@@H]1c1ccc(O)cc1)C(=O)OC`: the z-score in assay [1] was -0.244; in [2], -1.56; in assay [3], -0.0776; in assay [4] it was -1.46; in assay [5], -1.97; in [6] it was -2.14. Moreover, the z-score is -1.75 (inactive) in assay [7], -0.933 in assay [8], -0.492 in [9] and 0.489 (inactive) in assay [10].

As for `O=C1O[C@H](c2ccccc2)[C@H](c2ccccc2)N2[C@H]1[C@@H](C(=O)O)[C@]1(C(=O)Nc3ccccc31)[C@H]2c1ccc(OCCO)cc1`, the z-score in assay [1] is -0.29; in assay [2] it was 1.11; in [3] it was -0.119; in assay [4] it was 0.338; in assay [5] it was -2.44; in [6] it was -0.706. The z-score in assay [7] was 0.254 (inactive); in assay [8], -0.295; in [9], 0.0484; in assay [10] it was 0.683 (inactive).

Take `CCc1cccc(NC(=O)O[C@H]2[C@H](OC(=O)Nc3ccccc3-c3ccccc3)[C@H](OC(=O)Nc3ccccc3-c3ccccc3)[C@@H](OC)O[C@@H]2CO)c1`: the z-score was -2.01 in [1]; -0.228 in assay [2]; -1.7 in [3]; -1.62 in assay [4]; -0.201 in [5]; -0.812 in assay [6]. Also, the z-score in assay [7] was -0.398 (inactive); in assay [8], -0.841; in assay [9] it was -1; in assay [10], -0.684 (inactive).

As to `CC(C)N1C(=O)[C@@]2(Cc3ccccc31)c1ccccc1C(=O)N(Cc1ccccc1C(F)(F)F)[C@H]2c1ccc(CO)cc1`, the z-score in [1] is -0.262; in assay [2], 0.523; in assay [3], 0.133; in assay [4], -0.895; in [5], -1.27; in assay [6], -0.77. Further, the z-score in assay [7] was 0.109 (inactive); in assay [8], 0.0301; in [9], 1.03; in assay [10] it was 0.752 (inactive).

With `CC(C)(C)OC(=O)CC[C@@]1(C(=O)N2CCOCC2)N=C(c2ccc(OCCCO)cc2)O[C@@H]1c1ccccc1CN=[N+]=[N-]`, the z-score is -0.688 in assay [1]; 1.35 in assay [2]; -0.261 in assay [3]; -0.169 in [4]; -1.58 in assay [5]; 0.259 in [6]. The z-score in assay [7] is -0.506 (inactive); in [8], -0.546; in assay [9], -0.567; in assay [10], 0.792 (inactive).

Regarding `C=C[C@@H](CO)NS(=O)(=O)c1ccc(Br)cc1`, the z-score in [1] was 2.03; in assay [2], 0.935; in assay [3], 2.23; in assay [4], 0.855; in [5], 1.05; in assay [6], 0.631. Also, the z-score was 0.369 (inactive) in assay [7], 0.133 in [8], 0.993 in assay [9] and 2.35 (inactive) in assay [10].

With `COC(=O)c1c2oc(c1C(=O)OC)C(=O)N[C@H](Cc1ccccc1)Cn1cc(nn1)C1(CCCCC1)NC(=O)N[C@H](CO)CC2`, the z-score in [1] was 0.78; in assay [2] it was 0.705; in [3], 0.286; in assay [4], 0.977; in assay [5], 0.943; in [6], 0.381. The z-score in assay [7] is 0.621 (inactive); in assay [8], -0.662; in [9], -1.2; in assay [10], -0.547 (inactive).

For `COc1ccc(C#Cc2ccc3c(c2)[C@]2(C(=O)N3)[C@H](c3ccccc3OCCO)N3[C@H](c4ccccc4)[C@H](c4ccccc4)OC(=O)[C@H]3[C@@H]2C(=O)NC[C@H](O)c2ccccc2)cc1`, the z-score was -1.22 in assay [1]; 0.449 in assay [2]; -1.88 in assay [3]; -2.85 in [4]; -4.12 in assay [5]; -1.21 in assay [6]. The z-score in assay [7] was 3.95 (inactive); in [8] it was -0.957; in assay [9], -1.66; in assay [10], -1.01 (inactive).

In the case of `O=C1C2C=CC(C(O)C3CCCCC3)N(Nc3ccccc3F)C2C(=O)N1c1ccccc1` (stereo not given), the z-score in assay [1] was -0.112; in assay [2] it was 0.1; in [3] it was -0.528; in [4], 0.345; in [5] it was -0.925; in assay [6], -0.804. Moreover, the z-score in assay [7] is -0.865 (inactive); in [8], -0.224; in assay [9] it was -0.433; in [10], -0.852 (inactive).

Values taken from PubChem BioAssay.
